Laboratory results: PubChem BioAssay (EPA / NIEHS)
Records with an inconclusive call do not appear. Calls of active or inactive are those of the source. How the source made its calls, unless noted: active means hit-call score of the fitted dose curve at least 0.9, where 1 is the maximum; inconclusive means response in the unintended direction; inactive means score below 0.9.

Columns and labels:
[1] = Tanguay_ZF_120hpf_TR_legacy: (Legacy) Oregon State University Tanguay Lab 120 Hour Post-fertilization zebrafish Assay for Touch Response (AID 2283667)
Outline: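 Tropical 5D wild-type zebrafish embryos statically exposed to 120 hpf at 28°C, sealed and dark-covered, 0.64% DMSO final; touch response scored as present/absent by brightfield microscopy at 120 hpf. Trimethyltin chloride 5 uM positive control; dead embryos not scored.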

[2] = read-out: sulfotransferase (SULT2A), SULT2A1 (gene 6822); assay: CLD_SULT2A_6hr: CellzDirect (CLD) Gene Expression Assay for sulfotransferase (SULT2A) at 6 hours (AID 2283669);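 further: hits raise transcript level above the DMSO vehicle baseline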
Outline: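 Primary human hepatocytes from two donor preparations were dosed daily with chemicals or 0.2% DMSO and harvested at 6 h. Transcript induction read by qNPA chemiluminescence, fitted for gain of signal relative to DMSO; morphology-based cytotoxicity annotated.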

[3] = read-out: glucuronosyltransferase (UGT1A1), UGT1A1 (gene 54658); assay: CLD_UGT1A1_6hr: CellzDirect (CLD) Gene Expression Assay for glucuronosyltransferase (UGT1A1) at 6 hours (AID 2283672)
Outline: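 Primary human hepatocytes from two donor preparations, dosed with fresh solutions in 0.2% DMSO, harvested at 6 h. UGT1A1 mRNA measured by qNPA chemiluminescence; induction fitted upward versus DMSO.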

[4] = read-out: xenobiotic metabolism (CYP1A1), CYP1A1 (gene 1543); assay: CLD_CYP1A1_24hr: CellzDirect (CLD) Gene Expression Assay for xenobiotic metabolism (CYP1A1) at 24 hours (AID 2283673);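 further: CYP1A1 mRNA level by quantitative nuclease protection with chemiluminescence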
Outline: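 Primary human hepatocytes dosed daily with fresh solutions in 0.2% DMSO vehicle. mRNA measured at 24 h by quantitative nuclease protection assay with chemiluminescence; gain-of-signal fit versus DMSO, with morphology-based cytotoxicity flags.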

[5] = read-out: ABC Transporter (ABCB11), ABCB11 (gene 8647); assay: CLD_ABCB11_6hr: CellzDirect (CLD) Gene Expression Assay for ABC Transporter (ABCB11) at 6 hours (AID 2283675);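 further: hits raise ABCB11 mRNA level so AC50 marks induction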
Outline: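 Human primary hepatocytes (two donor preparations) given fresh chemical daily at multiple concentrations, vehicle 0.2% DMSO. ABCB11 mRNA induction measured 6 h after dosing by qNPA chemiluminescence versus DMSO; cytotoxicity annotated from morphology.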

[6] = CLD_ACTIN_6hr: CellzDirect (CLD) Gene Expression Assay for Baseline Control (Actin) at 6 hours (AID 2283676);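 further: active means increased actin mRNA relative to DMSO vehicle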
Outline: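 Primary human hepatocytes dosed with fresh chemical solutions (vehicle 0.2% DMSO), harvested at 6 h. Actin mRNA quantified by quantitative nuclease protection assay with chemiluminescent read-out, as background control relative to DMSO.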

[7] = read-out: Cytochrome P450 2B6 (Homo sapiens) (UniProt P20813); assay: CLD_CYP2B6_6hr: CellzDirect (CLD) Gene Expression Assay for xenobiotic metabolism (CYP2B6) at 6 hours (AID 2283677);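 further: actives raise CYP2B6 transcript above DMSO baseline so AC50 marks an inducer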
Outline: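 Primary human hepatocytes dosed with chemicals at multiple concentrations, vehicle 0.2% DMSO; CYP2B6 mRNA induction measured 6 h after dosing by quantitative nuclease protection assay with chemiluminescence, gain of signal fitted relative to DMSO.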

[8] = CCTE_Padilla_ZF_144hpf_TERATOSCORE: (Legacy) CCTE's 144 Hour Post-fertilization zebrafish Assay Teratoscore, Padilla Lab (AID 2283679; active means hit-call score of the fitted dose curve at least 0.9, where 1 is the maximum; inactive means score below 0.9;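 on AC50: zebrafish embryos with chorions exposed by immersion from 6-8 hpf to 5 dpf with daily renewal; teratogenicity score from eye scoring of death hatching and malformations at 144 hpf; higher score means more developmental defects relative to DMSO baseline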)
Outline: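 Larvae scored by eye at 144 hpf for death, hatching and malformations after a day in clean Hanks'. Before that, daily-renewed exposure at 80 uM (0.4% DMSO, 26C) from roughly 6-8 hpf through 5 dpf, 4 embryos per chemical.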

[9] = read-out: Glyceraldehyde-3-phosphate dehydrogenase (Homo sapiens) (UniProt P04406); assay: CLD_GAPDH_6hr: CellzDirect (CLD) Gene Expression Assay for Baseline Control (Glyceraldehyde 3-phosphate dehydrogenase) at 6 hours (AID 2283681);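 further: active means increased signal relative to DMSO vehicle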
Outline: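 Primary human hepatocytes from two donor preparations, dosed at multiple concentrations with 0.2% DMSO vehicle; GAPDH mRNA measured 6 h after dosing by chemiluminescent quantitative nuclease protection assay (qNPA) on denatured lysates. Serves as background control; cytotoxicity annotated by morphology.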

[10] = read-out: ABC Transporter (ABCB1), ABCB1 (gene 5243); assay: CLD_ABCB1_24hr: CellzDirect (CLD) Gene Expression Assay for ABC Transporter (ABCB1) at 24 hours (AID 2283684);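 on AC50: potency for increase in ABCB1 mRNA relative to DMSO vehicle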
Outline: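 Primary human hepatocytes, two donor preparations, dosed daily with fresh solutions; vehicle 0.2% DMSO; harvested at 24 h. ABCB1 mRNA measured by quantitative nuclease protection assay (chemiluminescence); morphology-based cytotoxicity annotated.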

[11] = read-out: Cytochrome P450 2B6 (Homo sapiens) (UniProt P20813); assay: CLD_CYP2B6_24hr: CellzDirect (CLD) Gene Expression Assay for xenobiotic metabolism (CYP2B6) at 24 hours (AID 2283686)
Outline: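 Primary human hepatocytes dosed daily for two days with fresh solutions, harvested at 24 hours; mRNA induction quantified by qNPA chemiluminescence, gain of signal vs 0.2% DMSO vehicle. Cytotoxicity annotated from phase-contrast morphology.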

[12] = read-out: Cytochrome P450 2C9 (Homo sapiens) (UniProt P11712); assay: CLD_CYP2C9_24hr: CellzDirect (CLD) Gene Expression Assay for xenobiotic metabolism (CYP2C9) at 24 hours (AID 2283688)
Outline: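 Primary human hepatocytes from two donor preparations, dosed daily for two days at multiple concentrations; vehicle 0.2% DMSO. CYP2C9 mRNA induction at 24 h measured by qNPA chemiluminescence relative to DMSO; cytotoxicity annotated from morphology.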

[13] = read-out: Cytochrome P450 3A4 (Homo sapiens) (UniProt P08684); assay: CLD_CYP3A4_24hr: CellzDirect (CLD) Gene Expression Assay for xenobiotic metabolism (CYP3A4) at 24 hours (AID 2283689)
Outline: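 Primary human hepatocytes from two donors dosed daily with fresh compound for two days, 0.2% DMSO vehicle. CYP3A4 mRNA at 24 hr by qNPA chemiluminescence; gain-of-signal fit versus DMSO, cytotoxicity flagged by morphology.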

[14] = read-out: Cytochrome P450 2C19 (Homo sapiens) (UniProt P33261); assay: CLD_CYP2C19_6hr: CellzDirect (CLD) Gene Expression Assay for xenobiotic metabolism (CYP2C19) at 6 hours (AID 2283678)
Outline: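 Primary human hepatocytes from two donor preparations were dosed daily, with 0.2% DMSO as vehicle, and harvested 6 h after dosing. CYP2C19 mRNA induction was measured by qNPA chemiluminescence and fitted as gain of signal against DMSO.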

[15] = read-out: HMG-CoA synthase (HMGCS2), HMGCS2 (gene 3158); assay: CLD_HMGCS2_24hr: CellzDirect (CLD) Gene Expression Assay for HMG-CoA synthase (HMGCS2) at 24 hours (AID 2283691)
Outline: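 Primary human hepatocytes from two donor preparations, dosed daily with fresh solutions; vehicle 0.2% DMSO, 24 h harvest. HMGCS2 mRNA quantified by qNPA with S1 nuclease digestion and chemiluminescence; gain fitted versus DMSO, cytotoxicity annotated by morphology.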

[16] = read-out: ABC Transporter (ABCB11), ABCB11 (gene 8647); assay: CLD_ABCB11_48hr: CellzDirect (CLD) Gene Expression Assay for ABC Transporter (ABCB11) at 48 hours (AID 2283697)
Outline: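 Primary human hepatocytes from two donor preparations dosed daily for two days at multiple concentrations; 0.2% DMSO vehicle. ABCB11 mRNA at 48 h by quantitative nuclease protection assay, chemiluminescence; fitted for induction versus DMSO.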

[17] = read-out: sulfotransferase (SULT2A), SULT2A1 (gene 6822); assay: CLD_SULT2A_24hr: CellzDirect (CLD) Gene Expression Assay for sulfotransferase (SULT2A) at 24 hours (AID 2283694);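 on AC50: potency for increased SULT2A1 mRNA level as induction over DMSO baseline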
Outline: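 Primary human hepatocytes from two donor preparations were dosed daily with fresh solutions, vehicle 0.2% DMSO. At 24 h, lysates went to quantitative nuclease protection (qNPA) with S1 digestion and chemiluminescent readout. Cytotoxicity was annotated from phase-contrast morphology.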

[18] = read-out: Cytochrome P450 2B6 (Homo sapiens) (UniProt P20813); assay: CLD_CYP2B6_48hr: CellzDirect (CLD) Gene Expression Assay for xenobiotic metabolism (CYP2B6) at 48 hours (AID 2283699);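 further: actives raise transcript level above DMSO so potency reflects induction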
Outline: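 Primary human hepatocytes dosed daily for two days over multiple concentrations, 0.2% DMSO vehicle; CYP2B6 mRNA quantified at 48 h by qNPA chemiluminescence. Induction fitted as gain of signal versus DMSO; cytotoxicity annotated by morphology.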

[19] = read-out: xenobiotic metabolism (CYP1A2), CYP1A2 (gene 1544); assay: CLD_CYP1A2_24hr: CellzDirect (CLD) Gene Expression Assay for xenobiotic metabolism (CYP1A2) at 24 hours (AID 2283683)
Outline: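 Primary human hepatocytes from two donor preparations dosed daily with multiple concentrations of chemical, 0.2% DMSO vehicle. CYP1A2 mRNA at 24 h quantified by qNPA chemiluminescence; gain of signal analyzed relative to DMSO. Cytotoxicity flagged by phase-contrast morphology.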

[20] = read-out: glucuronosyltransferase (UGT1A1), UGT1A1 (gene 54658); assay: CLD_UGT1A1_24hr: CellzDirect (CLD) Gene Expression Assay for glucuronosyltransferase (UGT1A1) at 24 hours (AID 2283696)
Outline: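 Primary human hepatocytes from two donor preparations were dosed (0.2% DMSO vehicle) and harvested at 24 h; UGT1A1 mRNA induction was quantified by chemiluminescent qNPA, fitted as gain relative to DMSO.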

Measured: AC50

Chain of Cytochrome P450 3A4 (Homo sapiens) (P08684 whole entry, looked up): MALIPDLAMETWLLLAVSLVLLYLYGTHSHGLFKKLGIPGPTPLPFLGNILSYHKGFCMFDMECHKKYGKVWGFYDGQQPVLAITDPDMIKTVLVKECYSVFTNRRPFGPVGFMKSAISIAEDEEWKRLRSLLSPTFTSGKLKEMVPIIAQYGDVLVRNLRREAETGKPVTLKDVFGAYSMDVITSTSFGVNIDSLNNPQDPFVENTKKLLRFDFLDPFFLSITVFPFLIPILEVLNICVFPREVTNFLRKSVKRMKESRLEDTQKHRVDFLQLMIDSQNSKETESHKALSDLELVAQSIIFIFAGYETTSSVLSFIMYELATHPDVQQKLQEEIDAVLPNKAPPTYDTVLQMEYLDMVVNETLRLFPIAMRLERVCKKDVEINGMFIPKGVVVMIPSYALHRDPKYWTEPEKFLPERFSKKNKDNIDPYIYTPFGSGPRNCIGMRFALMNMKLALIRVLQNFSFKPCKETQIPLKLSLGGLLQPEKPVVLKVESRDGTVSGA
Chain of Cytochrome P450 2C19 (Homo sapiens) (P33261 whole entry, looked up): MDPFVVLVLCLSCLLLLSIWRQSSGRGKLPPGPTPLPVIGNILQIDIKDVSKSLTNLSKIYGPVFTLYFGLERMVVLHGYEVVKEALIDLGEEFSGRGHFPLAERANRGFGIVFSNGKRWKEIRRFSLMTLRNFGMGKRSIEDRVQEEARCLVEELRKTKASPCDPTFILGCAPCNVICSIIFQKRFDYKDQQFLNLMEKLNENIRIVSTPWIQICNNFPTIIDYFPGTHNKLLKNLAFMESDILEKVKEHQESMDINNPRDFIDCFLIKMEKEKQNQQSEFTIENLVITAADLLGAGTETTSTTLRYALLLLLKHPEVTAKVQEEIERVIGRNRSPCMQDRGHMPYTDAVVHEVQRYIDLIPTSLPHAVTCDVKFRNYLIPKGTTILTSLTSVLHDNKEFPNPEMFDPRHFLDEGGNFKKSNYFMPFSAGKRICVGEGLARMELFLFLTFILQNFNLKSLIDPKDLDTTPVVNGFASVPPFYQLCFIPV
Chain of Glyceraldehyde-3-phosphate dehydrogenase (Homo sapiens) (P04406 whole entry, looked up): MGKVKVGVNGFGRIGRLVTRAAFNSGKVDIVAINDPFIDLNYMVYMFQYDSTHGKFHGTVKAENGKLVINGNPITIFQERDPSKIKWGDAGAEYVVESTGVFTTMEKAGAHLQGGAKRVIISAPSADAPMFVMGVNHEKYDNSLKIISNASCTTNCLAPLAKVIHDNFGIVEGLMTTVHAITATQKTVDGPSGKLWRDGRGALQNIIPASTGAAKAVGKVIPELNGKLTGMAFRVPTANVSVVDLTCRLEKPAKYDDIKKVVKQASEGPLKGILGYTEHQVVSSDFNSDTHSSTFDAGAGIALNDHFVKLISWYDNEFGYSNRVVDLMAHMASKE

O=S1OCC2C(CO1)C1(Cl)C(Cl)=C(Cl)C2(Cl)C1(Cl)Cl (stereo unspecified)
active: [7] 1.24 µM | [8] 3.4 µM | [11] 2.56 µM | [13] 20 µM
inactive: [1] | [2] | [3] | [4] | [5] | [6] | [9] | [10] | [12]

N#Cc1c(Cl)c(Cl)c(Cl)c(C#N)c1Cl
inactive: [14] | [10] | [13] | [15] | [16]
active: [2] 33.5 µM | [5] 20 µM | [7] 20 µM | [8] 0.187 µM

Cc1cc(C)nc(NC(=O)NS(=O)(=O)c2ccccc2C(=O)OC2COC2)n1
inactive: [2] | [3] | [6] | [7] | [14] | [8] | [9] | [10] | [17] | [16] | [18]
active: [4] 5.65 µM | [13] 20 µM

Clc1ccccc1-c1nnc(-c2ccccc2Cl)nn1
active: [4] 5.94 µM | [7] 0.0004 µM | [11] 0.00929 µM | [13] 3.97 µM | [17] 0.852 µM
inactive: [2] | [3] | [5] | [6] | [14] | [8] | [9] | [10] | [12] | [16]

O=C(O)C(F)(F)C(F)(F)C(F)(F)C(F)(F)C(F)(F)C(F)(F)C(F)(F)F
inactive: [1] | [3] | [4] | [5] | [6] | [7] | [14] | [8] | [9] | [10] | [15] | [17]
active: [13] 20 µM

CCOc1nc(NC)nc(NC(=O)NS(=O)(=O)c2ccccc2C(=O)OC)n1
inactive: [2] | [3] | [7] | [8] | [9] | [10] | [12] | [13] | [16]
active: [4] 7.53 µM

[2H]C1([2H])[n+]2ccccc2-c2cccc[n+]2C1([2H])[2H]
inactive: [5] | [6] | [14] | [8] | [9] | [10] | [15]

COP(=O)(OC)OC=C(Cl)Cl
active: [7] 1.89 µM | [8] 53.8 µM
inactive: [1] | [3] | [4] | [5] | [6] | [9] | [10] | [15] | [17] | [16]

COC(=O)c1ccccc1CS(=O)(=O)NC(=O)Nc1nc(OC)cc(OC)n1
active: [4] 32.4 µM | [19] 20 µM
inactive: [2] | [3] | [5] | [6] | [14] | [8] | [10] | [12] | [13] | [20]

CCS(=O)(=O)c1cccnc1S(=O)(=O)NC(=O)Nc1nc(OC)cc(OC)n1
inactive: [3] | [5] | [14] | [8] | [9] | [10] | [15] | [17] | [16]
active: [4] 1.9 µM | [7] 11.3 µM | [13] 20 µM

COc1nn(CSP(=S)(OC)OC)c(=O)s1
active: [4] 4.39 µM | [7] 2.94 µM | [8] 18.2 µM
inactive: [1] | [3] | [14] | [10] | [12] | [17] | [20]

CC1(c2ccc(Oc3ccccc3)cc2)OC(=O)N(Nc2ccccc2)C1=O (stereo unspecified)
inactive: [1] | [2] | [5] | [6] | [14] | [13]
active: [4] 3.89 µM | [7] 1.88 µM | [8] 0.172 µM

CC[C@H](C)[C@H]1O[C@]2(C=C[C@@H]1C)C[C@@H]1C[C@@H](C/C=C(\C)[C@@H](O[C@H]3C[C@H](OC)[C@@H](O[C@H]4C[C@H](OC)[C@@H](O)[C@H](C)O4)[C@H](C)O3)[C@@H](C)/C=C/C=C3\CO[C@@H]4[C@H](O)C(C)=C[C@@H](C(=O)O1)[C@]34O)O2 (tested in a mixture with another compound)
active: [1] 0.45 µM | [4] 35.2 µM | [5] 0.332 µM | [8] 0.0449 µM | [10] 5.84 µM | [17] 12.3 µM | [16] 0.206 µM
inactive: [2] | [6] | [7] | [9]
